The supplement of paper PMC10849652
Of roughly 8,800 targets only a part is listed; those with a hit were picked by preference. About 0.5% of all pairs of compound and target were hits. A number with no mark means an inactive call.

How the values were obtained:
Assay in all cases: log2 fold change, soluble protein after heating vs DMSO (PISA); higher = thermal stabilisation; K562 lysate, 10 uM; active = over 0.2 and 3.5 SD of the protein, either way, in both replicates (recomputed)
[1] = compound: C1=CC=C(C=C1)[C@H](COC2=CC3=C(C=C2)NC(=O)N3)NC(=O)C4=CC=CN(C4=O)CC5=CC(=C(C=C5)F)F
In short: (§1)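 Values give the log-two fold change in thermal stability against solvent controls, from duplicates. Crude K562 extract at 1 mg/mL protein, made by dounce homogenisation in PBS pH 7.4 with 1 mM MgCl2, was treated with 10 μM compound for 30 min. After 3 min heating across 48°C-58°C, aliquots were pooled, adjusted to 0.5% NP-40 at 4°C and centrifuged at 21,000xg for 90 min. The supernatant was measured by TMTpro 16plex LC-MS/MS with channel sums equalised.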

[2] = compound: CC1=C(SC2=C1C(=N[C@H](C3=NN=C(N32)C)CC(=O)N)C4=CC=C(C=C4)Cl)C
In short: as §1

[3] = compound: CC1=C2C(=CC=C1)N=C(N(C2=O)C3=CC=CC=C3C)CN4C=NC5=C(N=CN=C54)N
In short: as §1

[4] = compound: Cc1sc2c(c1C)C(c1ccc(Cl)cc1)=N[C@@H](CC(=O)OC(C)(C)C)c1nnc(C)n1-2
In short: as §1

[5] = compound: c1ccc([C@@H]2C[C@H]2NC2CCNCC2)cc1
In short: as §1

Chain of UniProt Q99836 (Q99836 whole entry, looked up): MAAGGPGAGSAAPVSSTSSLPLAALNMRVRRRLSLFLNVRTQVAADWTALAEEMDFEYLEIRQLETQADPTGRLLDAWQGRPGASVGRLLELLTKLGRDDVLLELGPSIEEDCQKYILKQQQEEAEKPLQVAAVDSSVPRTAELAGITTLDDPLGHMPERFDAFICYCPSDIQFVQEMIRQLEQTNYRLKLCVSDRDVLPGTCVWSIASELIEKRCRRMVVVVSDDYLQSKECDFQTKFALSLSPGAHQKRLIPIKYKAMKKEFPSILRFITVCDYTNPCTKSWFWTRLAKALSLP
Chain of UniProt Q6ZNJ1 (Q6ZNJ1 whole entry, looked up): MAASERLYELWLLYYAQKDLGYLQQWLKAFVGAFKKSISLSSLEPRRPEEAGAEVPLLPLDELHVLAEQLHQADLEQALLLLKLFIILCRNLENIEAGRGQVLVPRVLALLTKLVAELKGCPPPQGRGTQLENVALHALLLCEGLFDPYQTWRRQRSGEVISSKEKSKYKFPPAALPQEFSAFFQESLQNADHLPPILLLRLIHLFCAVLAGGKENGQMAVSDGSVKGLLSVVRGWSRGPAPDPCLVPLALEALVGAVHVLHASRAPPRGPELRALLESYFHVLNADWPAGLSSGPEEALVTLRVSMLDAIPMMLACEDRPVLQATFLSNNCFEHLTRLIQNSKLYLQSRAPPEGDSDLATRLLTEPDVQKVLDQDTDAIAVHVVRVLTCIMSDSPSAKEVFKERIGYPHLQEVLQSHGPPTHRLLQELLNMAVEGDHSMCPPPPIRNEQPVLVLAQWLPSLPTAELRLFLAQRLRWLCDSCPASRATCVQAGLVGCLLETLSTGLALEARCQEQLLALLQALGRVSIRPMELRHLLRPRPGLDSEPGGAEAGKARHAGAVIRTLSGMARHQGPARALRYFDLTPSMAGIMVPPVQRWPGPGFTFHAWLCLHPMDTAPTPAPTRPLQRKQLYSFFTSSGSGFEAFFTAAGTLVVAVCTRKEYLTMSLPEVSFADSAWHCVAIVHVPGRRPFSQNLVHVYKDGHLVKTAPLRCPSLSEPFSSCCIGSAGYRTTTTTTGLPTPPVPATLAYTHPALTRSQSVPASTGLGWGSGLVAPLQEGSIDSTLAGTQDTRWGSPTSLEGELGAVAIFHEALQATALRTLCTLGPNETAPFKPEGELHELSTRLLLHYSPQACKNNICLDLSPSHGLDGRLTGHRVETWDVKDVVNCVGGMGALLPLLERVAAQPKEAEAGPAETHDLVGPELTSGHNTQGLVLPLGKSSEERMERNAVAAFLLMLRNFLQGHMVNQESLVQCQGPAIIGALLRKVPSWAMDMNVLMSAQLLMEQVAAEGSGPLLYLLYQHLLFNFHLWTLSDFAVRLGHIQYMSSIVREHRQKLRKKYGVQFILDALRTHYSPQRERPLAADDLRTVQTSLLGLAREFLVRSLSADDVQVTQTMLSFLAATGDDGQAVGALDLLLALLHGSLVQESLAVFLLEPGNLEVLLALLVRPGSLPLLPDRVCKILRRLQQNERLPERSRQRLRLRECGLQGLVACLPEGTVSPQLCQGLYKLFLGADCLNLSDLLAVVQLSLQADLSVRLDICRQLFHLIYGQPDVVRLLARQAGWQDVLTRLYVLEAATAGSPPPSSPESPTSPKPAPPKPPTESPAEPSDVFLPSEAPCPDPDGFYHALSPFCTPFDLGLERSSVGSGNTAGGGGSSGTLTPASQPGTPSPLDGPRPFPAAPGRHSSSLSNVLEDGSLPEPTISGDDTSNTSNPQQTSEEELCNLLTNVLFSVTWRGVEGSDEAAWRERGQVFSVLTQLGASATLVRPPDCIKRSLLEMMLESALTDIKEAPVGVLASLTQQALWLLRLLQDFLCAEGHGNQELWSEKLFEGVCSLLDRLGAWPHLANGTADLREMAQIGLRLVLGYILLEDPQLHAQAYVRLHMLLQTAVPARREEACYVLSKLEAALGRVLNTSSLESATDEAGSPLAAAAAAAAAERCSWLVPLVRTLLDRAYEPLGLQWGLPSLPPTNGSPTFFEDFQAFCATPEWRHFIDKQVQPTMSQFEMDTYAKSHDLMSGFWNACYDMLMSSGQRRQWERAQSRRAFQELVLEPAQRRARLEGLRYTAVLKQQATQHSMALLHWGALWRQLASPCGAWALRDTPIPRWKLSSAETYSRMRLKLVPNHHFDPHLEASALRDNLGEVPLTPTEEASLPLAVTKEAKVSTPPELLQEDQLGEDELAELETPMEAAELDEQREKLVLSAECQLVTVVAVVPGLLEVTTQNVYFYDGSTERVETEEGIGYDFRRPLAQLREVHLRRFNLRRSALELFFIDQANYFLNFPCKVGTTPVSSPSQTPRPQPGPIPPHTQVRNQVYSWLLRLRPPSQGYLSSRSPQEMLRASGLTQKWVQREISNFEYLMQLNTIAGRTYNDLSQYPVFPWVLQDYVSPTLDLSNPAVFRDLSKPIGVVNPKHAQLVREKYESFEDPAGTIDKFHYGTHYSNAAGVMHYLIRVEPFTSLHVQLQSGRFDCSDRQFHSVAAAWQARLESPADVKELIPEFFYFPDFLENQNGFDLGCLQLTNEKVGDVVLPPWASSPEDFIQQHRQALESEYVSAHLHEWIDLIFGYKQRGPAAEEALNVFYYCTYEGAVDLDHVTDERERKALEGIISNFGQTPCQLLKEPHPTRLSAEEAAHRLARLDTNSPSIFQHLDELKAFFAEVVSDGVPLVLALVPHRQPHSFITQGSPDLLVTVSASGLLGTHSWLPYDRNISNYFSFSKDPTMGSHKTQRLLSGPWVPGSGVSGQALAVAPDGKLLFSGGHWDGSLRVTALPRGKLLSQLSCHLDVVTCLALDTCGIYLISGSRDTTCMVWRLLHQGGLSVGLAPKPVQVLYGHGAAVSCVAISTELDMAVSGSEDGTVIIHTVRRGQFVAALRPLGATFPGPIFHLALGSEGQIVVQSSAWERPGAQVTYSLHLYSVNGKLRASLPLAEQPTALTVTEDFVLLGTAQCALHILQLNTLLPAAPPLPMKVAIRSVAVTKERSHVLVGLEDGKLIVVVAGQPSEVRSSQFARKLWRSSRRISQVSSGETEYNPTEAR
Chain of UniProt Q9BYG3 (Q9BYG3 whole entry, looked up): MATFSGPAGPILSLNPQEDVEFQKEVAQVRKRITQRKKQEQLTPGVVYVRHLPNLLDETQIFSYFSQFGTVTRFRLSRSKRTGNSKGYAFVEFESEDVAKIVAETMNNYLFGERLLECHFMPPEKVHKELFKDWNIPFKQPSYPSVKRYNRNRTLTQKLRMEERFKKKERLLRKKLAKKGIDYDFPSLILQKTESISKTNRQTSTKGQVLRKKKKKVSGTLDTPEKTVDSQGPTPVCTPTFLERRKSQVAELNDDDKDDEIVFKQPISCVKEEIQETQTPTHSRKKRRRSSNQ
Chain of UniProt P42695 (P42695 whole entry, looked up): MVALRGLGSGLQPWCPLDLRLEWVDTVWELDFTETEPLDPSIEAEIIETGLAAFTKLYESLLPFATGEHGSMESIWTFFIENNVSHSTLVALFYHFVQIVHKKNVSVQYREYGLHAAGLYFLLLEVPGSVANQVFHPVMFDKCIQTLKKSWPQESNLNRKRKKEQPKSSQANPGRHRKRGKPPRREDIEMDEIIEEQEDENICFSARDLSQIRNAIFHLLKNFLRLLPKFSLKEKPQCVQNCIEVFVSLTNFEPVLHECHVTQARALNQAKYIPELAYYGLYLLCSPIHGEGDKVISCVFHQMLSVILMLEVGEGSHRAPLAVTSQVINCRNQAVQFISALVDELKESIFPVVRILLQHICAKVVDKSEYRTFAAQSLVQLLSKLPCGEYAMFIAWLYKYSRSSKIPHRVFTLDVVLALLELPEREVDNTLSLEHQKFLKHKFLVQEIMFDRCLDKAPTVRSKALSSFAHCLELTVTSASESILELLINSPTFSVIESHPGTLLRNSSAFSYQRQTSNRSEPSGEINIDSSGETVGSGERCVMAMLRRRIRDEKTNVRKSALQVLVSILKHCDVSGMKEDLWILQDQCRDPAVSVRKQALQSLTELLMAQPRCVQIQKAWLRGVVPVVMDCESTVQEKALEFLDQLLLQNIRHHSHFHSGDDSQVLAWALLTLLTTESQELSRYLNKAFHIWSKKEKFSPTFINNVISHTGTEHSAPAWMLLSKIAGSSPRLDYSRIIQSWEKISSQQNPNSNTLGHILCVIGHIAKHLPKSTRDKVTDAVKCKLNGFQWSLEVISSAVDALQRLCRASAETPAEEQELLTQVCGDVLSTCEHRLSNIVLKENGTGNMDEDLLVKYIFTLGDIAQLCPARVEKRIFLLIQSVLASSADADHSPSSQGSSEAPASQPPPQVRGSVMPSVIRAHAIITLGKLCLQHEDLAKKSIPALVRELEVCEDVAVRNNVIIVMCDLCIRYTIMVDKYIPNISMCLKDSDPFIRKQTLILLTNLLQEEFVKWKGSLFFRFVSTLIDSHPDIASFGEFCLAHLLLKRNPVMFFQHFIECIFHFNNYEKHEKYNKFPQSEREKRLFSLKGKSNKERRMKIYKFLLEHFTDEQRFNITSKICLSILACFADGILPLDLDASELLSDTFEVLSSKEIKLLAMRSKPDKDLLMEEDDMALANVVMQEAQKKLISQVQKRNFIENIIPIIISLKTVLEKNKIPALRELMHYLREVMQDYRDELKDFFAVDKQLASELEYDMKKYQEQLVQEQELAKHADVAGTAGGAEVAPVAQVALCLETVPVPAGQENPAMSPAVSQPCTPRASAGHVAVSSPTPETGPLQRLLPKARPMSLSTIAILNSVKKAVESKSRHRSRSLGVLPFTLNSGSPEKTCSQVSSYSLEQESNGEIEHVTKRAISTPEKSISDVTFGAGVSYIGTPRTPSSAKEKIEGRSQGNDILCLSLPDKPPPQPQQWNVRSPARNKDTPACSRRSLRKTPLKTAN
Chain of UniProt Q9BPZ3 (Q9BPZ3 whole entry, looked up): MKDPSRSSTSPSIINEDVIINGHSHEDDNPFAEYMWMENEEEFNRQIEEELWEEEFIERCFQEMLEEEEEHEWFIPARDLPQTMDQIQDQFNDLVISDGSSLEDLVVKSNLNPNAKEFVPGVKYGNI
Chain of UniProt Q99417 (Q99417 whole entry, looked up): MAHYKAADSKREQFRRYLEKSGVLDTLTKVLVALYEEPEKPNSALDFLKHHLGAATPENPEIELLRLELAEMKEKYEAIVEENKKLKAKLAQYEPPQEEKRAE

Row | Target | log2 fold change [1] | log2 fold change [2] | log2 fold change [3] | log2 fold change [4] | log2 fold change [5]
1 | NCKAP1L (UniProt P55160) | -0.002 | 0.021 | -0.106 | -0.061 | 0.005
2 | OSBPL3 isoform 2 (UniProt Q9H4L5) | -0.02 | -0.018 | 0.043 | -0.017 | 0.004
3 | NEK7 (UniProt Q8TDX7) | 0.03 | -0.032 | -0.004 | -0.076 | 0.026
4 | MRPL58 (UniProt Q14197) | 0.011 | 0.029 | 0.075 | -0.002 | 0.081
5 | NOC2L (UniProt Q9Y3T9) | 0.004 | -0.019 | 0.009 | 0.324 (active) | -0.012
6 | NPTN (UniProt Q9Y639) | 0.026 | -0.045 | -0.038 | -0.018 | -0.006
7 | NFAT5 isoform 4 (UniProt O94916) | -0.208 | 0.11 |  |  | 
8 | NOB1 (UniProt Q9ULX3) | 0.004 | -0.051 | 0.038 | -0.021 | 0.13
9 | NAA16 (UniProt Q6N069) | 0.027 | 0.01 | 0.168 | 0.065 | 
10 | NOSIP (UniProt Q9Y314) | 0.018 | -0.005 | -0.018 | 0.019 | 0.012
11 | MYCBP2 (UniProt O75592) | -0.006 | -0.003 | 0.017 | 0.005 | -0.005
12 | NCAPH2 (UniProt Q6IBW4) | 0.027 | -0.001 | 0.035 | -0.005 | 0.024
13 | MRPS31 (UniProt Q92665) | -0.019 | -0.048 | 0.046 | 0.014 | 0.014
14 | MTHFD1, A0A384N5Y3 | -0.003 | -0.002 | 0.015 | 0.018 | 0.071
15 | NBEAL2 (UniProt Q6ZNJ1) | -0.047 | 0.055 | 0.015 | -0.029 | 0.044
16 | NIFK (UniProt Q9BYG3) | 0.065 | 0.07 | 0.015 | 0.056 | 0.047
17 | NMRAL1 (UniProt Q9HBL8) | -0.09 | 0.049 | 0.009 | -0.071 | -0.027
18 | NQO1 (UniProt P15559) | 0.433 (active) | 0.025 | 0.223 | -0.008 | -0.016
19 | NNT (UniProt Q13423) | -0.005 | 0.052 | 0 | 0.015 | 0.034
20 | NFKBIB (UniProt Q15653) | 0.068 | 0 | 0.014 | 0.055 | -0.185
21 | NUP205 (UniProt Q92621) | -0.042 | -0.019 | 0.045 | 0.006 | -0.001
22 | MTA2 (UniProt O94776) | 0 | 0.015 | -0.004 | 0.015 | 0.031
23 | NEDD8 (UniProt Q15843) | 0.051 | -0.014 | -0.047 | 0.002 | 0.085
24 | ORC2 (UniProt Q13416) | -0.052 | -0.011 | -0.012 | 0.025 | 0.044
25 | NACC1 (UniProt Q96RE7) | 0.013 | -0.004 | 0.027 | 0.013 | 0.033
26 | MRPL53 (UniProt Q96EL3) | -0.056 | -0.102 | 0.079 | -0.026 | -0.093
27 | OCRL (UniProt Q01968) | 0.018 | 0.056 | 0.003 | 0.013 | -0.017

Row | Target | log2 fold change [1] | log2 fold change [2] | log2 fold change [3] | log2 fold change [4] | log2 fold change [5]
28 | PAIP2 (UniProt Q9BPZ3) | -0.009 | 0.042 | 0.03 | 0.021 | 0.036
29 | NFAT5 isoform 5 (UniProt O94916) | 0.12 | -0.028 | 0.009 | -0.02 | -0.007
30 | MYD88 isoform 6 (UniProt Q99836) | 0.019 | -0.021 | 0.026 | -0.008 | 0.013
31 | NIPBL (UniProt Q6KC79) | 0.003 | -0.055 | -0.001 | -0.014 | -0.01
32 | NCK1 (UniProt P16333) | 0.018 | 0 | 0.022 | 0.003 | 0.049
33 | NMT1 (UniProt P30419) | 0.004 | 0.002 | -0.002 | 0.011 | 0.004
34 | MRPL51 (UniProt Q4U2R6) | -0.001 | -0.053 | 0.043 | 0.066 | -0.109
35 | NPM3 (UniProt O75607) | 0.172 | -0.045 | -0.009 | -0.03 | -0.157
36 | MTFP1 (UniProt Q9UDX5) | 0.005 | -0.058 | 0.03 | 0.079 | -0.222
37 | OLA1 (UniProt Q9NTK5) | -0.001 | 0.04 | 0 | 0.011 | 0.022
38 | MYCBP (UniProt Q99417) | 0.043 | -0.087 | -0.013 | -0.022 | -0.27
39 | NCAPD3 (UniProt P42695) | 0.028 | -0.007 | 0.046 | -0.005 | 0.016
40 | NBN (UniProt O60934) | 0.074 | 0.046 | 0.003 | -0.011 | 0.059
41 | MTHFD1L (UniProt B7ZM99) | -0.039 | 0.025 | 0.06 | 0.025 | 0.049
42 | NCAPG (UniProt Q9BPX3) | -0.031 | 0.013 | -0.007 | 0.013 | 0.03
43 | MVB12A (UniProt Q96EY5) | 0.006 | 0.032 | 0.017 | 0.032 | 0.059
44 | NR3C1 isoform 3 (UniProt P04150) | 0.292 (active) | 0.034 | -0.001 | -0.035 | 0.084
45 | MSI2 (UniProt Q96DH6) | -0.007 | -0.007 | -0.001 | 0.048 | 0.071
46 | NCOR2 (UniProt C9J0Q5) | 0.045 | 0.033 | -0.031 | 0.048 | -0.006
47 | MYOM1 (UniProt P52179) | -0.012 | 0.088 | -0.111 | -0.135 | -0.079
48 | PANK2 (UniProt Q9BZ23) | 0.024 | 0.081 | -0.021 | 0.019 | -0.077
49 | NUP160 (UniProt Q12769) | -0.021 | -0.027 | 0.012 | -0.04 | 0.01
50 | OGFOD2 (UniProt Q6N063) | -0.079 | 0.049 | -0.07 | 0.033 | 0.076
51 | PANK4 (UniProt Q9NVE7) | -0.009 | -0.025 | 0.026 | 0.003 | -0.013
52 | NUSAP1 (UniProt Q9BXS6) | 0.039 | 0.018 | -0.001 | 0.026 | -0.223
53 | MYO1C (UniProt O00159) | -0.025 | -0.038 | -0.051 | -0.025 | 0.033
54 | NDUFS1 isoform 2 (UniProt P28331) | 0.009 | -0.003 | 0.022 | 0.013 | 0.035
